Bioassay records: PubChem BioAssay, National Center for Advancing Translational Sciences (NCATS)
Only some compounds are listed: those with a hit (about 2.9% of all), similar ones and a draw of the others.
DRD3 agonist: qHTS of D3 Dopamine Receptor Agonist: qHTS; actives 0.58% (n = 410,000); AID 652048, 2013; max activation, %; D3R DiscoveRx beta-arrestin cells, luminescence, 90 min; in the data active = max activation above about 30%; also: 0% is about no effect
Target sequence (P35462 whole entry, looked up): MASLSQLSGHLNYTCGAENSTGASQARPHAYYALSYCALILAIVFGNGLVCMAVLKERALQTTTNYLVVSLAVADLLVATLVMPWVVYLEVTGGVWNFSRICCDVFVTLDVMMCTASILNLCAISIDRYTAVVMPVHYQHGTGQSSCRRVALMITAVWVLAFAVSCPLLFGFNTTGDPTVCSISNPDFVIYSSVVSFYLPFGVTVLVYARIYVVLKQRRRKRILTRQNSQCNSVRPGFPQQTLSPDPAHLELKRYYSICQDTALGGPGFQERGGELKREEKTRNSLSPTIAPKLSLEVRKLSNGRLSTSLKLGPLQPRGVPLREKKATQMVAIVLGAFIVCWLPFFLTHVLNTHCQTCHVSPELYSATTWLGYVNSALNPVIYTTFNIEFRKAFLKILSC
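Agonist mode: compounds and dopamine controls were applied to plated cells for 90 min at 37 degrees C after an overnight attachment at 1500 cells/well. Luminescent read-out followed 30 - 60 minutes at room temperature with DiscoveRx detection reagent.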
D3 antag: qHTS of D3 Dopamine Receptor Antagonist: qHTS; D(3) dopamine receptor (Homo sapiens), P35462; D3R cells, DiscoveRx beta-arrestin luminescence, antagonist mode; active compounds read low; max response, negative = inhibition, %; actives 2.5% (n = 360,000); AID 652054, 2013; in the data active = max response below about -50%; inconclusive = no clear call, values can overlap the other calls; also: % is scaled to controls: 0 for no effect and ±100 for the full control effect
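Cells expressing the human receptor were seeded at 1500 cells/well, incubated overnight at 37 degrees C in 5% CO2, then exposed to library compounds with dopamine controls for 90 minutes at 37 degrees C before luminescent detection.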
Integrin act MD: qHTS for Activators of Integrin-Mediated Alleviation for Muscular Dystrophy; alpha7betagal myoblasts, beta-gal FDG fluorescence, 48 h; Potency, µM (doses to about 38.3 µM), for the others: top-dose activation, usual class: activators; actives 0.064% (n = 350,000); active = well fitted activation curve with a large enough effect; inconclusive = small, poorly fitted or top-dose-only effect; inactive = no such curve, though single readings can be large or run the other way;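 also: potency is read from the fitted curve at half-maximal effect; 100% = response of the positive control SU9516; nearly all actives have a fitted effect of over 60% in size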
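Alpha7betagal+/- myoblasts (passage 13) were plated 16-24 hr, then exposed to compounds (1:260 dilution of DMSO stock) for 48 hours at 37C. After MPER lysis, β-galactosidase reporter activity was read as FDG fluorescence (ex 480/em 540) after 30 minutes.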
* marks the source's active call; other numbers are inactive results.

For O=C(C1CCC(CNS(=O)(=O)c2cccc3nsnc23)CC1)N1CC=C(c2ccccc2)CC1 (centres undefined) the results were DRD3 agonist 60*, D3 antag 179 and Integrin act MD -29%.
Cc1ccccc1C(=O)Nc1cccc(C(=O)N/N=C/c2cc(Cl)cc([N+](=O)[O-])c2O)c1 was read as DRD3 agonist -11, D3 antag -52* and Integrin act MD -13%.
Screening O=C1CCCC2=C1C(c1ccc(Br)cc1)c1c([nH]c(=S)[nH]c1=O)N2 (centres undefined) returned DRD3 agonist 3, D3 antag -80* and Integrin act MD -7%.
`Cc1ccc(CNS(=O)(=O)c2ccc3c(c2)CCN3S(C)(=O)=O)cc1` gave DRD3 agonist -4.
Screening COc1ccc(/C=C/C(=O)Nc2nc(-c3cccs3)ns2)cc1 returned DRD3 agonist 5.
O=C(Nc1nnc(SCc2ccccc2)s1)c1cccc([N+](=O)[O-])c1 was read as DRD3 agonist -4, D3 antag 0 and Integrin act MD 9%.
For O=C(Nc1ccccc1)N(CCCN1CCOCC1)Cc1cc2cc3c(cc2[nH]c1=O)OCCO3 the results were DRD3 agonist -5, D3 antag -9 and Integrin act MD 13%.
Screening COC(=O)c1ccc(Cl)c(NC(=O)NC2CCCCC2)c1 returned DRD3 agonist -8, D3 antag -1 and Integrin act MD 3%.
Screening NC(=O)CC(NC(=O)Cc1ccc(Br)cc1)c1ccc(N2CCC(Cc3ccccc3)CC2)c([N+](=O)[O-])c1 (centres undefined) returned DRD3 agonist -2, D3 antag -97* and Integrin act MD 21%.
For CCOC(=O)/C(C#N)=C/c1c(N2CCN(c3cccc(Cl)c3)CC2)nc2c(C)cccn2c1=O the results were DRD3 agonist 1, D3 antag 0 and Integrin act MD 29%.
`CCOC(=O)c1cnc2c(C)c(Cl)ccc2c1NCCCN1CCOCC1` gave DRD3 agonist -9, D3 antag -12 and Integrin act MD -29%.
`Cn1c(CCN2CCN(c3ccccn3)CC2)nc2cc(NC(=O)COc3ccc(Cl)cc3)ccc21` gave DRD3 agonist 7, D3 antag -27 and Integrin act MD -51%.
`CN(C(=O)CSC1=Nc2ccccc2C2=NC(c3ccccc3)C(=O)N12)C1CCCCC1` (centres undefined) gave DRD3 agonist -6, D3 antag -55* and Integrin act MD 12%.
Screening CC(C)(C)c1ccccc1NC(=O)COC(=O)CN1C(=O)NC2(CCCC2)C1=O returned DRD3 agonist -6, D3 antag 17 and Integrin act MD -15%.
Screening CC(OC(=O)Cn1cc(C(F)(F)F)ccc1=O)C(=O)NC(C)c1ccc(Cl)cc1Cl (centres undefined) returned DRD3 agonist -17, D3 antag -22 and Integrin act MD 12%.
`C=CCc1cc(Cl)ccc1OCCN(C)C` gave DRD3 agonist -55, D3 antag -55* and Integrin act MD -1%.
`COc1c(C)cc(S(=O)(=O)NCc2ccco2)c(C)c1C` gave DRD3 agonist 31*, D3 antag 4 and Integrin act MD 0%.
CCC1Nc2ncnc(N3CCOCC3)c2N(Cc2ccc(Cl)cc2)C1=O (centres undefined) was read as DRD3 agonist 0, D3 antag -29 and Integrin act MD -2%.
For Cc1ccc(C2=NOC(C)(c3sc(-c4ccc(Cl)cc4)nc3C)C2)cc1 (centres undefined) the results were DRD3 agonist 6, D3 antag -5 and Integrin act MD 18%.
Screening CCOc1ccc(-c2nc3c(C#N)c[nH]n3c2NC2CCCCC2)cc1 returned DRD3 agonist -16.
CCN(CC)CCN(Cc1cc2ccc(C)cc2[nH]c1=O)C(=S)Nc1ccccc1C(=O)OC was read as DRD3 agonist -19, D3 antag -84* and Integrin act MD -53%.
For CC(O)CCc1ccc(O)cc1 (centres undefined) the results were DRD3 agonist 1, D3 antag 34 and Integrin act MD 13%.
For CC(C)Sc1nc2ccccc2n1CC(=O)NCc1ccc2c(c1)OCO2 the results were DRD3 agonist 21, D3 antag 13 and Integrin act MD -21%.
For O=C(Nc1cccc(S(=O)(=O)N2CCCCC2)c1)C1CCCC1 the results were DRD3 agonist 9, D3 antag 12 and Integrin act MD 7%.
O=C(NCCCn1ccnc1)c1csc2ccccc12 was read as DRD3 agonist -14, D3 antag 9 and Integrin act MD -3%.
